# Inconclusive results are not listed. Where a call stands in place of a potency, no number is given. Active and inactive are the calls of the source. Calls follow the shape of the dose curve; as a rule, active = well fitted curve in the direction sought with a large enough effect; inconclusive = small, poorly fitted or top-dose-only effect, or another doubt; inactive = no such curve, though single readings can be large; an effect the other way counts as inactive or inconclusive.
# Columns and labels:
# [1] = Confirmation and Secondary Assay for Modulators of Hemoglobin Beta Chain Splicing at IVS2 654 locus (AID 910);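 also: HeLa cells stably carrying EGFP split by mutant beta-globin IVS2-654 intron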;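 also: potency is read from the fitted curve at half-maximal effect; potency of activators that raise GFP signal by restoring correct splicing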
# Summary of the method: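 HeLa cells stably expressing EGFP interrupted by β-globin IVS2-654 intron, seeded overnight in Opti-MEM/2% FCS, then treated 2 days at 37 °C. Restored splicing read as total peak GFP intensity per well by laser scanning cytometry (488 nm excitation, 500–520 nm emission); 500 nM antisense PNA as control.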
# [2] = Confirmation and Secondary Assay for Modulators of Hemoglobin Beta Chain Splicing at IVS2 705 locus (AID 930);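 also: HeLa cells stably expressing the EGFP-705 splicing reporter; GFP fluorescence per well restored by corrected splicing of the IVS2-705 intron in EGFP; series mostly up to about 46 µM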
# Summary of the method: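 HeLa IVS2-705 EGFP reporter cells, 500/well, compound 2 d at 37C; correct splicing yields fluorescent EGFP. Control: 500 nM antisense PNA. Read-out: total peak GFP intensity.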
# [3] = qHTS Assay for Identification of Small Molecule Agonists for Thrombopoietin (TPO) Signaling Pathway (AID 917); also: potency is read from the fitted curve at half-maximal effect
# Summary of the method: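 Activators of TPO signaling were sought in murine Ba/F3 cells transfected with the human receptor, using a luciferase gene driven by the Glycoprotein IIb promoter; 24-hr compound exposure at 37 C alongside 26 pM TPO, in IL-3-free medium.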
# [4] = target: Pyruvate kinase (Leishmania mexicana) (UniProt Q27686); assay: qHTS Validation Assay for Inhibitors of Leishmania Mexicana Pyruvate Kinase (AID 945); also: potency is read from the fitted curve at half-maximal effect
# Summary of the method: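 Eight-point qHTS titrations; enzyme 0.2 nM LmPYK (E451W mutant); substrates 0.5 mM PEP, 0.1 mM ADP; 7 mM MgCl2; 1 h room temperature; PKLight luminescence normalized to neutral control.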
# [5] = Cell Viability - LYMP2-001 (AID 921);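 also: series mostly up to about 92 µM; cells exposed to compound for 24 h at 37 °C; nearly all actives have a fitted effect of over 70% in size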
# Summary of the method: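 CellTiter-Glo luminescence (intracellular ATP) after 24 hr compound exposure at 37 C, 2500 lymphoblastoid cells/well in complete medium. AC50 fitted with standard Hill equation; tetraoctylammonium bromide positive control.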
# [6] = target: Muscarinic acetylcholine receptor M1 (Rattus norvegicus) (UniProt P08482); assay: qHTS Assay for Antagonists of Acetylcholine Muscarinic M1 Receptor: Measurement of IP-One Response (AID 944); also: nearly all actives have a fitted effect of over 75% in size; also: potency is read from the fitted curve at half-maximal effect
# Summary of the method: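 CHO cells stably expressing rat M1, pretreated 10 min with compound, then stimulated 30 min with carbachol at EC80 (200 nM) in LiCl-containing buffer pH 7.4; IP1 accumulation read by HTRF competition (665/620 nm).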
# [7] = qHTS Assay for Identification of Small Molecule Antagonists for Thrombopoietin (TPO) Signaling Pathway (AID 918); conditions: TPO-dependent cell signaling reporter, antagonist mode; also: potency is read from the fitted curve at half-maximal effect; nearly all actives have a fitted effect of over 60% in size
# Description: NIH Molecular Libraries Screening Centers Network [MLSCN]
# NIH Chemical Genomics Center [NCGC]
# The thrombopoietin (TPO) signaling pathway was assayed in murine Ba/F3 cells stably transfected with the human TPO receptor and a luciferase reporter gene controlled by the Glycoprotein IIb promoter (provided by Axxam). BaF3 cells are an IL-3-dependent pro B cell line that upon TPO stimulation, undergo cell division and induce the megakaryocyte marker, Glycoprotein IIb. The assay was screened at the EC50 of TPO (26 pM) to identify inhibitors of the pathway.
# NCGC Assay Protocol Summary:
# Cells were maintained at 37 C and 5% CO2in RPMI with 10% fetal bovine serum, 0.5 ng/mL murine IL-3, 100U/ml penicillin and 100 ug/ml streptomycin. Prior to plating, cells were incubated overnight in medium without IL-3. Cells were plated at 250 cells/5uL/well into white solid 1536-well plates, 23 nL of compounds were delivered by a pin tool, and 1 uL of TPO (26 pM final concentration in IL-3 deficient medium) was added. Following 24 hrs of incubation at 37 C and 5% CO2, 4 uL of Steadylite detector mix (PerkinElmer) was added, the plates incubated at room temperature for 10 min and luminescence was measured for 10 s and 2X binning by a ViewLux detector (Perkin Elmer).
# [8] = target: Muscarinic acetylcholine receptor M1 (Rattus norvegicus) (UniProt P08482); assay: qHTS Assay for Antagonists of Acetylcholine Muscarinic M1 Receptor: Kinetic Measurement of Intracellular Calcium Response (AID 943); also: nearly all actives have a fitted effect of over 75% in size; also: potency is read from the fitted curve at half-maximal effect
# Summary of the method: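 CHO cells expressing rat M1 receptor, Fluo-4 loaded, preincubated 10 min with compound, then stimulated with EC80 carbachol (100 nM final). Kinetic calcium fluorescence over 4 min; response taken as peak over basal signal.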
# Sequence of Muscarinic acetylcholine receptor M1 (Rattus norvegicus) (P08482 whole entry, looked up): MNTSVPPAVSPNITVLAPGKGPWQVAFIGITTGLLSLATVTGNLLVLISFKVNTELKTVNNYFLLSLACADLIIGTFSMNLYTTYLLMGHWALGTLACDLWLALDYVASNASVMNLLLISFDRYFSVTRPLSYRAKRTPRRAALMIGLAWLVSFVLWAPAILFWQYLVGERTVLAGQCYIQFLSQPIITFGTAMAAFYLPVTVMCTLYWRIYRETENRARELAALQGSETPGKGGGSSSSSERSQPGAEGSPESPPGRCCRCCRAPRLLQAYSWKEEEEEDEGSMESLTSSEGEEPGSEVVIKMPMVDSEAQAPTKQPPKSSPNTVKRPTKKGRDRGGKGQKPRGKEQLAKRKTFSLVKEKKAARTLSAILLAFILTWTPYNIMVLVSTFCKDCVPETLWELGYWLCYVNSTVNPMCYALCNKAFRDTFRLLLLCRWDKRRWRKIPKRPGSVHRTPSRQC
# Sequence of Pyruvate kinase (Leishmania mexicana) (Q27686 2-499 E452W): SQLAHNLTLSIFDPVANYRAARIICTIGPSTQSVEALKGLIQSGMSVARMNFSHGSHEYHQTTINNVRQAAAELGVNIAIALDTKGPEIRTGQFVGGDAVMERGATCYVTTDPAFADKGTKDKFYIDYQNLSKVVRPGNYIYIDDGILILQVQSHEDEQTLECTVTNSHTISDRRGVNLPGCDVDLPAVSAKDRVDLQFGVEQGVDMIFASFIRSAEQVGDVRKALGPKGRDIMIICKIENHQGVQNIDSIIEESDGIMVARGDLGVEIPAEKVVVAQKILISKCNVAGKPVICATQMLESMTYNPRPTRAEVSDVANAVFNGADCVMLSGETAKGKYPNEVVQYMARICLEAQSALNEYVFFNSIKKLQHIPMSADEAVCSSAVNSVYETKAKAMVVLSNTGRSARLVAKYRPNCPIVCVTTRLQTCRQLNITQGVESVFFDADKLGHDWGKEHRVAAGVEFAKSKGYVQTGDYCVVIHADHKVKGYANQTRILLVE
compound,measurement,setting,value
COc1ccccc1OCC(O)CN1CCN(CC(=O)Nc2c(C)cccc2C)CC1 (stereo not drawn),Potency,[1],inactive
same,outcome,[2],inactive
CCc1cccc2c3c([nH]c12)C(CC)(CC(=O)O)OCC3 (stereo not drawn),Potency,[1],inactive
same,Potency,[3],inactive
same,outcome,[2],inactive
same,Potency,[4],inactive
CN1CCC(=C2c3ccccc3CC(=O)c3sccc32)CC1,Potency,[1],inactive
same,Potency,[3],inactive
same,outcome,[2],inactive
same,Potency,[4],inactive
Cc1ccccc1N1C(=O)c2cc(S(N)(=O)=O)c(Cl)cc2NC1C (stereo not drawn),Potency,[1],inactive
same,Potency,[3],inactive
same,outcome,[2],inactive
same,Potency,[4],inactive
CC12CC3CC(C)(C1)CC(N)(C3)C2,Potency,[1],inactive
same,outcome,[2],inactive
CC1COc2c(N3CCN(C)CC3)c(F)cc3c(=O)c(C(=O)O)cn1c23 (stereo not drawn),Potency,[1],inactive
same,outcome,[2],inactive
CN1CCN2c3ccccc3Cc3ccccc3C2C1 (stereo not drawn),Potency,[1],inactive
same,outcome,[2],inactive
CC(C)NCC(O)c1ccc(O)c(O)c1 (stereo not drawn),Potency,[1],inactive
same,outcome,[5],inactive
same,outcome,[2],inactive
CC(C)Cc1ccc(C(C)C(=O)O)cc1 (stereo not drawn),Potency,[1],inactive
same,Potency,[3],inactive
same,outcome,[2],inactive
same,Potency,[4],inactive
CCC1(C)CC(=O)NC1=O (stereo not drawn),Potency,[1],inactive
same,outcome,[2],inactive
CN(C)c1nc(N(C)C)nc(N(C)C)n1,Potency,[1],inactive
same,Potency,[3],inactive
same,outcome,[2],inactive
same,Potency,[4],inactive
O=C(c1ccc(F)cc1)C1CCN(CCn2c(=O)[nH]c3ccccc3c2=O)CC1,Potency,[1],inactive
same,Potency,[3],inactive
same,outcome,[2],inactive
same,Potency,[6],inactive
same,Potency,[4],inactive
Cc1cc(C(C)(C)C)cc(C)c1CC1=NCCN1,Potency,[1],inactive
same,Potency,[3],inactive
same,outcome,[2],inactive
same,Potency,[4],inactive
NC(=O)NO,Potency,[1],inactive
same,Potency,[3],inactive
same,outcome,[2],inactive
same,Potency,[4],inactive
O=C1c2c(O)ccc(O)c2C(=O)c2c(NCCNCCO)ccc(NCCNCCO)c21,Potency,[1],inactive
same,Potency,[7],0.0251 µM (active)
same,outcome,[2],inactive
same,Potency,[6],5.01 µM (active)
CN1CCN(C2=Nc3cc(Cl)ccc3Nc3ccccc32)CC1,Potency,[1],inactive
same,Potency,[3],inactive
same,outcome,[2],inactive
same,Potency,[4],inactive
NC(CO)C(=O)NNCc1ccc(O)c(O)c1O (stereo not drawn),Potency,[1],inactive
same,outcome,[2],inactive
CCCNCC(O)COc1ccccc1C(=O)CCc1ccccc1 (stereo not drawn),Potency,[1],inactive
same,outcome,[2],inactive
CN(C)C(=N)N=C(N)N,Potency,[1],inactive
same,outcome,[2],inactive
CC(=O)OCC(CCn1cnc2cnc(N)nc21)COC(C)=O,Potency,[1],inactive
same,outcome,[2],inactive
O=C(Nc1ccc([N+](=O)[O-])cc1Cl)c1cc(Cl)ccc1O,Potency,[1],inactive
same,Potency,[3],0.1 µM (active)
same,outcome,[2],inactive
same,Potency,[4],2.51 µM (active)
CC[C@@]1(O)C(=O)OCc2c1cc1n(c2=O)Cc2cc3c(CN(C)C)c(O)ccc3nc2-1,Potency,[1],12.6 µM (active)
same,outcome,[2],inactive
Cc1ccc(-c2cc(C(F)(F)F)nn2-c2ccc(S(N)(=O)=O)cc2)cc1,Potency,[1],inactive
same,outcome,[5],inactive
same,outcome,[2],inactive
O=c1c(O)c(-c2ccc(O)c(O)c2)oc2cc(O)cc(O)c12,Potency,[1],inactive
same,Potency,[3],inactive
same,outcome,[2],inactive
same,Potency,[4],inactive
Nc1nnc(-c2cccc(Cl)c2Cl)c(N)n1,Potency,[3],inactive
same,Potency,[4],inactive
CN1CCC(=C2c3ccccc3C=Cc3ccccc32)CC1,Potency,[3],inactive
same,Potency,[4],inactive
OCCN(CCO)c1nc(N2CCCCC2)c2nc(N(CCO)CCO)nc(N3CCCCC3)c2n1,Potency,[1],inactive
same,outcome,[2],inactive
same,Potency,[4],inactive
Cn1ccc2cc3c(cc21)CCN3C(=O)Nc1cccnc1,Potency,[3],1 µM (active)
same,Potency,[8],inactive
same,Potency,[4],7.94 µM (active)
CNCCCC12CCC(c3ccccc31)c1ccccc12,Potency,[1],inactive
same,outcome,[2],inactive
same,Potency,[4],inactive
O=C(c1ccc(OCCN2CCCCC2)cc1)c1c(-c2ccc(O)cc2)sc2cc(O)ccc12,Potency,[7],15.8 µM (active)
same,Potency,[4],inactive
C[C@](N)(Cc1ccc(O)c(O)c1)C(=O)O,Potency,[3],inactive
same,Potency,[4],inactive
COc1ccc(C2CNC(=O)C2)cc1OC1CCCC1 (stereo not drawn),Potency,[3],inactive
same,Potency,[8],inactive
same,Potency,[6],inactive
same,Potency,[4],inactive
COc1cc2c(c(OC)c1OC)-c1ccc(OC)c(=O)cc1[C@@H](NC(C)=O)CC2,Potency,[6],inactive
same,Potency,[4],inactive
CCCCc1oc2ccccc2c1C(=O)c1cc(I)c(OCCN(CC)CC)c(I)c1,Potency,[1],inactive
same,outcome,[2],inactive
same,Potency,[6],inactive
same,Potency,[4],inactive
Cc1cn([C@H]2C[C@H](N=[N+]=[N-])[C@@H](CO)O2)c(=O)[nH]c1=O,outcome,[5],inactive
CN(C)CCOC(c1ccccc1)c1ccccc1,Potency,[1],inactive
same,outcome,[2],inactive
same,Potency,[4],inactive
CCOC(=O)C(C)(C)Oc1ccc(Cl)cc1,Potency,[3],inactive
same,Potency,[6],inactive
same,Potency,[4],inactive
O=C(CCCN1CCC(O)(c2ccc(Cl)cc2)CC1)c1ccc(F)cc1,Potency,[1],inactive
same,outcome,[2],inactive
same,Potency,[4],inactive
CC[N+](CC)(CC)CCOc1cccc(OCC[N+](CC)(CC)CC)c1OCC[N+](CC)(CC)CC,Potency,[3],inactive
same,Potency,[4],inactive
CN(C)CCC=C1c2ccccc2C=Cc2ccccc21,Potency,[1],inactive
same,outcome,[2],inactive
same,Potency,[8],0.0316 µM (active)
same,Potency,[6],0.112 µM (active)
same,Potency,[4],inactive
Cc1cnc(C(=O)NCCc2ccc(S(=O)(=O)NC(=O)NC3CCCCC3)cc2)cn1,Potency,[3],inactive
same,Potency,[4],inactive
CC(C(=O)O)c1cccc(C(=O)c2ccccc2)c1 (stereo not drawn),Potency,[1],inactive
same,outcome,[2],inactive
Fc1ccc([C@@H]2CCNC[C@H]2COc2ccc3c(c2)OCO3)cc1,Potency,[7],12.6 µM (active)
same,Potency,[4],inactive
NCCS(=O)(=O)O,Potency,[3],inactive
same,outcome,[5],inactive
same,Potency,[8],inactive
same,Potency,[6],inactive
same,Potency,[4],inactive
CN(Cc1cnc2nc(N)nc(N)c2n1)c1ccc(C(=O)N[C@@H](CCC(=O)O)C(=O)O)cc1,Potency,[3],inactive
same,Potency,[4],inactive
OCCN1CCN(CCCN2c3ccccc3Sc3ccc(C(F)(F)F)cc32)CC1,Potency,[1],inactive
same,outcome,[2],inactive
same,Potency,[4],inactive
Cc1cn([C@H]2C=C[C@@H](CO)O2)c(=O)[nH]c1=O,Potency,[3],inactive
same,outcome,[5],inactive
same,Potency,[4],inactive
Cc1ccc(C(=O)Nc2ccc(S(=O)(=O)O)c3cc(S(=O)(=O)O)cc(S(=O)(=O)O)c23)cc1NC(=O)c1cccc(NC(=O)Nc2cccc(C(=O)Nc3cc(C(=O)Nc4ccc(S(=O)(=O)O)c5cc(S(=O)(=O)O)cc(S(=O)(=O)O)c45)ccc3C)c2)c1,Potency,[1],inactive
same,outcome,[2],inactive
same,Potency,[8],1.58 µM (active)
same,Potency,[6],inactive
same,Potency,[4],inactive

# Reference: PubChem BioAssay (NCATS)
